Data published in PubChem BioAssay AID1159580 (chemical genetic matrix, 2015).
Among all 5,500 compounds or so, about 2,000 (36%) were called active. About 18% were inconclusive and are not listed. Cut-off read from the data, not from the text of the source: active = normalized growth mostly below about 0.91 (no sharp cut-off); inconclusive = no clear call, values can overlap the other calls; inactive = mostly above about 0.92. The list shows a part of the results.

Assay: chemical genetic growth profiling, strain panel (AID 1159580);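 note: tested at 20 µM; growth read once vehicle control cultures reached saturation at 30 °C; 1 = growth at the plate median or of vehicle wells; lower values mean less growth of the strain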
Conditions: growth OD

Measured: normalized growth

CC1CC2C3CCC4=CC(=O)C=C[C@]4(C)[C@@]3(F)[C@@H](O)C[C@]2(C)[C@@]1(O)C(=O)CO (stereo partly drawn)
inactive: S. cerevisiae deletion strains, locus YAL013W, strain DEP1, active compounds read low 0.995 | S. cerevisiae deletion strains, locus YAL021C, strain ccr4, active compounds read low 0.974 | S. cerevisiae deletion strains, locus YAL026C, strain drs2, active compounds read low 0.987 | S. cerevisiae deletion strains, locus YAL030W, strain snc1, active compounds read low 0.96 | S. cerevisiae deletion strains, locus YBL061C, strain skt5, active compounds read low 0.99 | S. cerevisiae deletion strains, locus YBR009C, strain hhf1, active compounds read low 1.03 | S. cerevisiae deletion strains, locus YBR021W, strain FUR4, active compounds read low 0.984 | S. cerevisiae deletion strains, locus YBR023C, strain chs3, active compounds read low 0.983 | S. cerevisiae deletion strains, locus YBR171W, strain sec66, active compounds read low 0.982 | S. cerevisiae deletion strains, locus YBR229C, strain ROT2, active compounds read low 0.989 | S. cerevisiae deletion strains, locus YBR231C, strain swc5, active compounds read low 1.06 | S. cerevisiae deletion strains, locus YBR279W, strain paf1, active compounds read low 1 | S. cerevisiae deletion strains, locus YCL011C, strain gbp2, active compounds read low 0.954 | S. cerevisiae deletion strains, locus YCL016C, strain dcc1, active compounds read low 0.978 | S. cerevisiae deletion strains, locus YCL029C, strain bik1, active compounds read low 0.979 | S. cerevisiae deletion strains, locus YCL061C, strain MRC1, active compounds read low 0.995 | S. cerevisiae deletion strains, locus YCL069W, strain vba3, active compounds read low 0.995 | S. cerevisiae deletion strains, locus YCR088W, strain abp1, active compounds read low 0.996 | S. cerevisiae deletion strains, locus YDL005C, strain med2, active compounds read low 0.973 | S. cerevisiae deletion strains, locus YDL035C, strain GPR1, active compounds read low 1.03 | S. cerevisiae deletion strains, locus YDL040C, strain nat1, active compounds read low 0.975 | S. cerevisiae deletion strains, locus YDL074C, strain BRE1, active compounds read low 0.979 | S. cerevisiae deletion strains, locus YDL101C, strain DUN1, active compounds read low 0.976 | S. cerevisiae deletion strains, locus YDL185W, strain tfp1, active compounds read low 0.982 | S. cerevisiae deletion strains, locus YDL192W, strain arf1, active compounds read low 0.974 | S. cerevisiae deletion strains, locus YDR001C, strain nth1, active compounds read low 0.988 | S. cerevisiae deletion strains, locus YDR069C, strain doa4, active compounds read low 0.979 | S. cerevisiae deletion strains, locus YDR101C, strain arx1, active compounds read low 0.984 | S. cerevisiae deletion strains, locus YDR137W, strain rgp1, active compounds read low 0.987 | S. cerevisiae deletion strains, locus YDR159W, strain sac3, active compounds read low 1.01 | S. cerevisiae deletion strains, locus YDR162C, strain NBP2, active compounds read low 1.02 | S. cerevisiae deletion strains, locus YDR195W, strain ref2 0.99 | S. cerevisiae deletion strains, locus YDR297W, strain sur2, active compounds read low 0.995 | S. cerevisiae deletion strains, locus YDR318W, strain mcm21, active compounds read low 0.983 | S. cerevisiae deletion strains, locus YDR334W, strain swr1, active compounds read low 0.976 | S. cerevisiae deletion strains, locus YDR335W, strain msn5, active compounds read low 0.984 | S. cerevisiae deletion strains, locus YDR388W, active compounds read low 0.968 | S. cerevisiae deletion strains, locus YDR392W, strain spt3, active compounds read low 0.904 | S. cerevisiae deletion strains, locus YDR502C, strain sam2, active compounds read low 0.991 | S. cerevisiae deletion strains, locus YEL003W, strain gim4, active compounds read low 0.963 | S. cerevisiae deletion strains, locus YEL037C, strain rad23, active compounds read low 0.976 | S. cerevisiae deletion strains, locus YEL061C, strain CIN8 (second series), active compounds read low 0.988 | S. cerevisiae deletion strains, locus YEL061C, strain CIN8, active compounds read low 0.994 | S. cerevisiae deletion strains, locus YER015W, strain faa2, active compounds read low 0.991 | S. cerevisiae deletion strains, locus YER016W, strain bim1, active compounds read low 0.95 | S. cerevisiae deletion strains, locus YER110C, active compounds read low 0.958 | S. cerevisiae deletion strains, locus YER111C, strain swi4, active compounds read low 0.983 | S. cerevisiae deletion strains, locus YER155C, strain BEM2 (second series), active compounds read low 1.03 | S. cerevisiae deletion strains, locus YER155C, strain BEM2, active compounds read low 0.984 | S. cerevisiae deletion strains, locus YER167W, strain BCK2, active compounds read low 1 | S. cerevisiae deletion strains, locus YFR010W, strain ubp6, active compounds read low 1.01 | S. cerevisiae deletion strains, locus YGL078C, strain dbp3, active compounds read low 0.971 | S. cerevisiae deletion strains, locus YGL086W, strain mad1, active compounds read low 0.98 | S. cerevisiae deletion strains, locus YGL167C, strain pmr1, active compounds read low 0.983 | S. cerevisiae deletion strains, locus YGL173C, strain kem1, active compounds read low 0.979 | S. cerevisiae deletion strains, locus YGL227W, strain vid30, active compounds read low 0.999 | S. cerevisiae deletion strains, locus YGL240W, strain doc1, active compounds read low 1.01 | S. cerevisiae deletion strains, locus YGL248W, strain PDE1, active compounds read low 0.98 | S. cerevisiae deletion strains, locus YGL253W, strain hxk2, active compounds read low 0.974 | S. cerevisiae deletion strains, locus YGR135W, strain pre9, active compounds read low 0.969 | S. cerevisiae deletion strains, locus YGR229C, strain SMI1, active compounds read low 1.02 | S. cerevisiae deletion strains, locus YGR252W, strain gcn5, active compounds read low 1.02 | S. cerevisiae deletion strains, locus YHR013C, strain ard1, active compounds read low 0.954 | S. cerevisiae deletion strains, locus YHR027C, strain rpn1, active compounds read low 0.992 | S. cerevisiae deletion strains, locus YHR030C, strain SLT2, active compounds read low 0.99 | S. cerevisiae deletion strains, locus YHR079C, strain IRE1 (second series), active compounds read low 0.965 | S. cerevisiae deletion strains, locus YHR094C, strain hxt1, active compounds read low 0.97 | S. cerevisiae deletion strains, locus YHR129C, strain ARP1, active compounds read low 0.993 | S. cerevisiae deletion strains, locus YHR142W, strain chs7, active compounds read low 0.959 | S. cerevisiae deletion strains, locus YHR200W, strain rpn10, active compounds read low 0.983 | S. cerevisiae deletion strains, locus YIL066C, strain RNR3, active compounds read low 1 | S. cerevisiae deletion strains, locus YIL073C, strain SPO22, active compounds read low 0.972 | S. cerevisiae deletion strains, locus YIL125W, strain kgd1, active compounds read low 0.963 | S. cerevisiae deletion strains, locus YIR030C, strain dcg1, active compounds read low 0.965 | S. cerevisiae deletion strains, locus YJL092W, strain hpr5, active compounds read low 0.963 | S. cerevisiae deletion strains, locus YJL095W, strain BCK1 (second series), active compounds read low 0.945 | S. cerevisiae deletion strains, locus YJL095W, strain BCK1, active compounds read low 0.96 | S. cerevisiae deletion strains, locus YJL115W, strain asf1, active compounds read low 0.976 | S. cerevisiae deletion strains, locus YJL129C, strain trk1, active compounds read low 0.965 | S. cerevisiae deletion strains, locus YJL134W, strain LCB3, active compounds read low 0.99 | S. cerevisiae deletion strains, locus YJL154C, strain vps35, active compounds read low 0.966 | S. cerevisiae deletion strains, locus YJL164C, strain tpk1, active compounds read low 1 | S. cerevisiae deletion strains, locus YJL166W, strain qcr8, active compounds read low 1 | S. cerevisiae deletion strains, locus YJL168C, strain set2, active compounds read low 0.966 | S. cerevisiae deletion strains, locus YJL187C, strain SWE1 (second series), active compounds read low 0.982 | S. cerevisiae deletion strains, locus YJR043C, strain POL32, active compounds read low 1.04 | S. cerevisiae deletion strains, locus YKL009W, strain mrt4, active compounds read low 0.963 | S. cerevisiae deletion strains, locus YKL068W, active compounds read low 0.987 | S. cerevisiae deletion strains, locus YKL085W, strain MDH1 (second series), active compounds read low 0.985 | S. cerevisiae deletion strains, locus YKL085W, strain MDH1, active compounds read low 0.985 | S. cerevisiae deletion strains, locus YKL160W, strain elf1, active compounds read low 0.943 | S. cerevisiae deletion strains, locus YKR001C, strain vps1, active compounds read low 0.968 | S. cerevisiae deletion strains, locus YKR026C, strain gcn3, active compounds read low 0.993 | S. cerevisiae deletion strains, locus YKR091W, strain srl3, active compounds read low 0.97 | S. cerevisiae deletion strains, locus YLL001W, strain dnm1, active compounds read low 1.01 | S. cerevisiae deletion strains, locus YLL026W, active compounds read low 0.997 | S. cerevisiae deletion strains, locus YLL041C, strain sdh2, active compounds read low 0.96 | S. cerevisiae deletion strains, locus YLR027C, strain aat2, active compounds read low 0.997 | S. cerevisiae deletion strains, locus YLR039C, strain RIC1, active compounds read low 0.991 | S. cerevisiae deletion strains, locus YLR058C, strain SHM2, active compounds read low 0.984 | S. cerevisiae deletion strains, locus YLR102C, strain apc9, active compounds read low 0.982 | S. cerevisiae deletion strains, locus YLR221C, strain rsa3, active compounds read low 1.01 | S. cerevisiae deletion strains, locus YLR258W, strain gsy2, active compounds read low 0.962 | S. cerevisiae deletion strains, locus YLR262C, strain YPT6 (second series), active compounds read low 0.985 | S. cerevisiae deletion strains, locus YLR262C, strain YPT6, active compounds read low 0.986 | S. cerevisiae deletion strains, locus YLR268W, strain sec22, active compounds read low 0.965 | S. cerevisiae deletion strains, locus YLR320W, strain mms22, active compounds read low 1.01 | S. cerevisiae deletion strains, locus YLR330W, strain CHS5, active compounds read low 0.99 | S. cerevisiae deletion strains, locus YLR342W, strain FKS1 (second series), active compounds read low 1.02 | S. cerevisiae deletion strains, locus YLR342W, strain FKS1, active compounds read low 0.977 | S. cerevisiae deletion strains, locus YLR357W, strain rsc2, active compounds read low 0.994 | S. cerevisiae deletion strains, locus YLR370C, strain arc18, active compounds read low 0.99 | S. cerevisiae deletion strains, locus YLR371W, strain rom2, active compounds read low 0.96 | S. cerevisiae deletion strains, locus YLR384C, strain iki3, active compounds read low 1.01 | S. cerevisiae deletion strains, locus YLR418C, strain cdc73, active compounds read low 0.974 | S. cerevisiae deletion strains, locus YML016C, strain PPZ1, active compounds read low 0.989 | S. cerevisiae deletion strains, locus YML032C, strain rad52, active compounds read low 0.981 | S. cerevisiae deletion strains, locus YML120C, strain ndi1, active compounds read low 0.979 | S. cerevisiae deletion strains, locus YML124C, strain tub3, active compounds read low 0.973 | S. cerevisiae deletion strains, locus YMR058W, strain fet3, active compounds read low 0.988 | S. cerevisiae deletion strains, locus YMR078C, strain ctf18, active compounds read low 0.958 | S. cerevisiae deletion strains, locus YMR125W, strain sto1, active compounds read low 0.97 | S. cerevisiae deletion strains, locus YMR129W, active compounds read low 0.975 | S. cerevisiae deletion strains, locus YMR205C, strain PFK2, active compounds read low 1.01 | S. cerevisiae deletion strains, locus YMR223W, strain ubp8, active compounds read low 0.977 | S. cerevisiae deletion strains, locus YMR231W, strain pep5, active compounds read low 0.987 | S. cerevisiae deletion strains, locus YMR263W, strain SAP30, active compounds read low 0.979 | S. cerevisiae deletion strains, locus YMR307W, strain GAS1, active compounds read low 1.03 | S. cerevisiae deletion strains, locus YNL067W, strain RPL9B, active compounds read low 0.961 | S. cerevisiae deletion strains, locus YNL071W, strain lat1, active compounds read low 0.993 | S. cerevisiae deletion strains, locus YNL128W, strain TEP1, active compounds read low 0.973 | S. cerevisiae deletion strains, locus YNL153C, strain GIM3, active compounds read low 0.981 | S. cerevisiae deletion strains, locus YNL209W, strain ssb2, active compounds read low 0.98 | S. cerevisiae deletion strains, locus YNL233W, strain BNI4, active compounds read low 0.965 | S. cerevisiae deletion strains, locus YNL248C, strain rpa49, active compounds read low 0.907 | S. cerevisiae deletion strains, locus YNL250W, strain rad50, active compounds read low 0.962 | S. cerevisiae deletion strains, locus YNL271C, strain bni1, active compounds read low 0.962 | S. cerevisiae deletion strains, locus YNL298W, strain CLA4, active compounds read low 0.966 | S. cerevisiae deletion strains, locus YNL307C, strain MCK1, active compounds read low 0.981 | S. cerevisiae deletion strains, locus YNL322C, strain KRE1 (second series), active compounds read low 0.96 | S. cerevisiae deletion strains, locus YNR049C, strain mso1, active compounds read low 0.968 | S. cerevisiae deletion strains, locus YNR052C, strain pop2, active compounds read low 0.966 | S. cerevisiae deletion strains, locus YOL012C, strain htz1 0.786 | S. cerevisiae deletion strains, locus YOL147C, strain pex11, active compounds read low 0.971 | S. cerevisiae deletion strains, locus YOR001W, strain rrp6, active compounds read low 1.04 | S. cerevisiae deletion strains, locus YOR061W, strain CKA2, active compounds read low 0.993 | S. cerevisiae deletion strains, locus YOR069W, strain VPS5, active compounds read low 0.986 | S. cerevisiae deletion strains, locus YOR070C, strain gyp1, active compounds read low 0.988 | S. cerevisiae deletion strains, locus YOR080W, strain dia2, active compounds read low 0.957 | S. cerevisiae deletion strains, locus YOR083W, strain WHI5, active compounds read low 0.914 | S. cerevisiae deletion strains, locus YOR106W, strain vam3, active compounds read low 0.942 | S. cerevisiae deletion strains, locus YOR136W, strain idh2, active compounds read low 0.986 | S. cerevisiae deletion strains, locus YOR144C, strain elg1, active compounds read low 0.972 | S. cerevisiae deletion strains, locus YOR184W, strain ser1, active compounds read low 0.979 | S. cerevisiae deletion strains, locus YOR265W, strain rbl2, active compounds read low 0.989 | S. cerevisiae deletion strains, locus YOR270C, strain vph1, active compounds read low 0.939 | S. cerevisiae deletion strains, locus YOR290C, strain snf2, active compounds read low 0.962 | S. cerevisiae deletion strains, locus YOR316C, strain cot1, active compounds read low 0.98 | S. cerevisiae deletion strains, locus YPL051W, strain arl3, active compounds read low 0.992 | S. cerevisiae deletion strains, locus YPL078C, strain atp4, active compounds read low 0.953 | S. cerevisiae deletion strains, locus YPL106C, strain sse1, active compounds read low 0.982 | S. cerevisiae deletion strains, locus YPL240C, strain hsp82, active compounds read low 1.01 | S. cerevisiae deletion strains, locus YPR119W, strain clb2, active compounds read low 0.973 | S. cerevisiae deletion strains, locus YPR141C, strain kar3, active compounds read low 0.961 | S. cerevisiae deletion strains, locus YPR163C, strain tif3, active compounds read low 0.981 | S. cerevisiae deletion strains, locus YPR167C, strain met16, active compounds read low 0.962 | S. cerevisiae deletion strains, strain wtn01, active compounds read low 0.963 | S. cerevisiae strains, strain wild type, active compounds read low 0.995
